This passage reports Potency and outcome results from PubChem BioAssay (Tox21).

Assay [1] in a line: qHTS assay for small molecules that induce genotoxicity in human embryonic kidney cells expressing luciferase-tagged ATAD5 (AID 651632). Note: nearly all actives have a fitted effect of over 15% in size. The essentials:
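Test compounds were delivered by pin tool onto HEK293T reporter cells (2,000/well) expressing ATAD5 fused to luciferase. After 16 hr at 37C, 5% CO2, Amplite was added for 30 min at room temperature and luminescence was measured.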
A general note: qHTS replaces the single test concentration by a dilution series.

Assay [2] in a line: qHTS assay for small molecule agonists of the p53 signaling pathway - cell viability (AID 651633; calls by dose curve; note: nearly all actives have a fitted effect of over 30% in size; note: potency is the fitted concentration of half-maximal effect). In a few lines:
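p53RE-bla cells, seeded at 4,000 per well and rested 5 h at 37 C/5% CO2, received compounds in DMSO for 16 h at 37 C. CellTiter-Glo was then added, and luminescence was read after 30 min at room temperature to gauge cytotoxicity.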

Assay [3] can be described thus: qHTS assay for small molecules that induce genotoxicity in human embryonic kidney cells expressing luciferase-tagged ATAD5 - cell viability (AID 651634; calls by dose curve; note: nearly all actives have a fitted effect of over 25% in size; note: potency is the fitted concentration of half-maximal effect). The essentials:
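Quantitative high-throughput format. HEK293T cells expressing ATAD5 fused to luciferase were plated at 2,000 cells/well and treated 15.5 hr with compound versus DMSO. Viability was determined by fluorescent live-cell protease substrate, 30 min at 37C.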

A short description of assay [4]: qHTS assay for small molecule disruptors of the mitochondrial membrane potential - cell viability (AID 720634; calls by dose curve; note: nearly all actives have a fitted effect of over 20% in size; note: potency is the fitted concentration of half-maximal effect). In a few lines:
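Same-well counter-screen: following the MMP dye addition, CellTiter-Glo was added to 1 hr compound-treated HepG2 cells and luminescence read after 30 min at room temperature.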

Assay [5] can be described thus: qHTS assay for small molecule disruptors of the mitochondrial membrane potential (AID 720635). Note: potency is the fitted concentration of half-maximal effect. The essentials: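 HepG2 cells (2,000/well) attached overnight at 37C, then took compound for 1 hr at 37C, 5% CO2. Mito-MPS dye was added for 30 min; fluorescence was read at 490/535 nm (monomers) and 540/590 nm (aggregates).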
A short description of assay [6]: qHTS assay to test for compound auto fluorescence at 590 nm (red) in HepG2 cells (AID 720674). In a few lines:
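Intrinsic compound fluorescence in the red window (Ex/Em 540/590 nm) is measured in attached HepG2 cells exposed for 1 hr, DMSO vehicle as baseline, benchmarked to Rose Bengal sodium.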

A short description of assay [7]: qHTS assay to test for compound auto fluorescence at 535 nm (green) in HepG2 cells (AID 720675).
The nature of assay [8]: qHTS assay to test for compound auto fluorescence at 460 nm (blue) in HEK293 cells (AID 720678). The essentials:
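HEK293 cells (2,000/well, medium with 10% dialyzed FBS) attached 4-5 hr, then exposed to compound overnight at 37C, 5% CO2. Blue fluorescence read at 405/460 nm, with triamterene as reference fluorophore.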

The nature of assay [9]: qHTS assay to test for compound auto fluorescence at 590 nm (red) in HEK293 cells (AID 720679). In a few lines:
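HEK293 cells (2,000/well, 10% dialyzed FBS) attached 4-5 hr, then dosed with compound or DMSO and incubated overnight at 37C, 5% CO2. Red fluorescence read at 540/590 nm, Rose Bengal sodium as reference fluorophore.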

A short description of assay [10]: qHTS assay to test for compound auto fluorescence at 535 nm (green) in HEK293 cells (AID 720680).
The nature of assay [11]: qHTS assay to test for compound auto fluorescence at 460 nm (blue) in HEK293 cell free culture (AID 720681). In a few lines:
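Test compounds were pinned into cell-free culture medium (DMEM with 10% FBS) and fluorescence was read directly at Ex/Em 405/460 nm. Signals were expressed as fluorescence equivalents of triamterene, with DMSO vehicle as control.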

Assay [12] is described as follows: qHTS assay to test for compound auto fluorescence at 535 nm (green) in HEK293 cell free culture (AID 720682). In a few lines: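 Read-out: 485/535 nm fluorescence intensity, calibrated against fluorescein. Medium only (DMEM + 10% FBS, no cells); test compound or DMSO vehicle added by pintool before plate reading.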
Assay [13] in a line: qHTS assay to test for compound auto fluorescence at 590 nm (red) in HEK293 cell free culture (AID 720683). In a few lines:
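Tox21 10K library compounds were pinned into cell-free DMEM with 10% FBS and fluorescence was read at excitation 540 nm. Activity is expressed as Rose Bengal sodium equivalency.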

Assay [14] is described as follows: qHTS assay to test for compound auto fluorescence at 590 nm (red) in HepG2 cell free culture (AID 720684). The essentials: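 Ex 540 / Em 590 nm read of compound in cell-free MEM (10% FBS). Rose Bengal sodium reference.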
Assay [15] can be described thus: qHTS assay to test for compound auto fluorescence at 460 nm (blue) in HepG2 cell free culture (AID 720685). The essentials: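 Cell-free plates of MEM plus 10% FBS received 23 nL compound or DMSO vehicle; blue-channel (405/460 nm) intensity scored against triamterene as reference fluorophore.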
Assay [16] can be described thus: qHTS assay to test for compound auto fluorescence at 460 nm (blue) in HepG2 cells (AID 720687). In a few lines:
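Cells (2,000/well in MEM with 10% FBS) attached overnight at 37 C, then were exposed to compound or DMSO for 1 hr at 37 C, 5% CO2. Fluorescence read at Ex/Em 405/460 nm, expressed as triamterene-equivalent signal.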

Assay [17] concerns the target Glucocorticoid receptor (Homo sapiens) (UniProt P04150). Kind of assay: qHTS assay to identify small molecule agonists of the glucocorticoid receptor (GR) signaling pathway (AID 720691; active = well fitted activation curve with a large enough effect in the signal ratio in the repeat runs, not every such curve was filed as active; the % refers to the signal ratio; note: potency is the fitted concentration of half-maximal effect). Particulars: GR-bla HeLa, beta-lactamase reporter ratio, 18 h; activation: at 62.4 µM (top of the series). In a few lines:
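A HeLa cervical cancer line expressing GR and a glucocorticoid response element-driven beta-lactamase gene is treated with compounds for 18 h; LiveBLAzer B/G FRET substrate is then applied and fluorescence read.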

Assay [18] can be described thus: qHTS assay to test for compound auto fluorescence at 535 nm (green) in HepG2 cell free culture (AID 720686).
Assay [19] has as its target Glucocorticoid receptor (Homo sapiens) (UniProt P04150). Kind of assay: qHTS assay to identify small molecule antagonists of the glucocorticoid receptor (GR) signaling pathway (AID 720692; active = well fitted inhibition curve with a large enough effect in the signal ratio in the repeat runs, not every such curve was filed as active; the % refers to the signal ratio; note: potency is the fitted concentration of half-maximal effect). In a few lines: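 GRE-bla HeLa line, dex-stimulated (5 nM final). Compound exposure 18 h, 37 C. Beta-lactamase FRET read after 2 h RT substrate.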
A short description of assay [20]: qHTS assay for small molecule agonists of the p53 signaling pathway (AID 651631; calls by dose curve; note: nearly all actives have a fitted effect of over 15% in size; note: potency is the fitted concentration of half-maximal effect). The essentials:
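HCT-116 cells carrying a stable p53 response element–beta-lactamase reporter were plated, rested 5 h at 37 °C, then exposed to compound in DMSO for 16 h at 37 °C; reporter activity was read as FRET substrate fluorescence after 2 h at room temperature.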

Where “and” joins values, the source holds several entries; their conditions need not be identical. Equal values may be shown once. Results filed as inconclusive are left out. Some structures have more than one record in an assay (separate samples or runs), and their calls can disagree. Calls of active or inactive are those of the source. Unless noted, calls come from the whole dose curve; as a rule, active = well fitted curve in the direction sought with a large enough effect in the repeat runs; inconclusive = weak or mixed curves; inactive = no such curve, though single readings can be large; an effect the other way counts as inactive or inconclusive.

Glucocorticoid receptor (Homo sapiens), sequence (P04150 whole entry, looked up): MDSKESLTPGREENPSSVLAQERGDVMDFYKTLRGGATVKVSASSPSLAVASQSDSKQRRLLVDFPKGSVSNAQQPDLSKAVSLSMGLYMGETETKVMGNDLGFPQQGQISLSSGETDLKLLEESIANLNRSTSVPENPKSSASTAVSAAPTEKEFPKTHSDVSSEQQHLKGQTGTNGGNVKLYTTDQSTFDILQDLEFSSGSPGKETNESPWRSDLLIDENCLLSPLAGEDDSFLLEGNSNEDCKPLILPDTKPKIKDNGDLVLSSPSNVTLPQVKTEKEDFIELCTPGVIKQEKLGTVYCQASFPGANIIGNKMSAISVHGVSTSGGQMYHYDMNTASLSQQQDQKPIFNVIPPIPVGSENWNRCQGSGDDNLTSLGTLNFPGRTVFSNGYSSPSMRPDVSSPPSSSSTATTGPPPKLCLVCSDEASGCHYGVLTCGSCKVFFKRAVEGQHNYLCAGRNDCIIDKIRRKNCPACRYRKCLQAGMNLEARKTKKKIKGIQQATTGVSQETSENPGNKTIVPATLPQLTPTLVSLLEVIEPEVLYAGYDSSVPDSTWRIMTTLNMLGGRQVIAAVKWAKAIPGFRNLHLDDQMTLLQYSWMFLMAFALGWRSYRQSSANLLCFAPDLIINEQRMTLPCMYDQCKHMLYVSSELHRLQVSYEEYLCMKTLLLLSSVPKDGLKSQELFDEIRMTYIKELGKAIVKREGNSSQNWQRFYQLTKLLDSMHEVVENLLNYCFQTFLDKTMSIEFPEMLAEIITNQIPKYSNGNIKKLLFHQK

For `O=C(NO)C1(NS(=O)(=O)c2ccc(Oc3ccc(F)cc3)cc2)CCOCC1`, the Potency entry in assay [1], in assay [2], in assay [3], in [4], in assay [5] and in [6] was “inactive” in each case. Moreover, the Potency entry in assay [7], in assay [8], in [9], in assay [11], in [13] and in assay [14] was “inactive” in each case. For the same compound, the Potency result in [15], in assay [16] and in assay [17] was “inactive” in each case. Further, the call in assay [10] and in assay [12] was inactive.

As for `O=C(OCC(COC(=O)c1ccccc1)(COC(=O)c1ccccc1)COC(=O)c1ccccc1)c1ccccc1`, the Potency entry in [1], in [2], in [3], in assay [4], in assay [6] and in [7] was “inactive” each time. Moreover, the Potency result in assay [8], in assay [9], in assay [11], in assay [13], in assay [14] and in [15] was “inactive” each time. The Potency result in [18] and in [16] was “inactive” throughout. Besides, the Potency in assay [5] was 3.06 µM (active). Besides, the compound was called inactive in [10].

As for `CC(NN)c1ccccc1` (stereo unspecified), the Potency entry in [1], in assay [2], in assay [3], in assay [4], in [5] and in assay [6] was “inactive” in each case. Besides, the Potency entry in [7], in assay [8], in [9], in assay [13], in assay [14] and in assay [15] was “inactive” throughout. In addition, the Potency entry in assay [18], in assay [16], in assay [17] and in assay [19] was “inactive” throughout. Besides, the compound was classed as inactive in [10] and in [12].

As to `CN(C)[C@@H]1C(=O)C(C(N)=O)=C(O)[C@@]2(O)C(=O)C3=C(O)c4c(O)ccc(Cl)c4[C@@H](O)[C@H]3C[C@@H]12`, the Potency result in [1], in assay [2], in assay [3], in [4], in [5] and in [6] was “inactive” in each case. The Potency result in assay [7], in assay [8], in assay [11], in [13], in [14] and in assay [15] was “inactive” throughout. Also, the Potency entry in [16], in assay [17] and in assay [19] was “inactive” throughout. For the same compound, the outcome in assay [10] and in assay [12] was inactive.

Turning to `CC(C)OC(=O)c1cc2c(OCC(O)CNC(C)(C)C)cccc2[nH]1` (stereo unspecified), the Potency entry in [1], in [2], in assay [3], in assay [4], in assay [5] and in assay [6] was “inactive” in each case. Moreover, the Potency result in assay [7], in assay [8], in assay [9], in [11], in assay [13] and in assay [14] was “inactive” throughout. Moreover, the Potency entry in [18], in assay [16], in [17] and in assay [19] was “inactive” throughout. Moreover, the compound was called inactive in assay [10] and in assay [12].

Regarding `O=C1Cc2cc(CCN3CCN(c4nsc5ccccc45)CC3)c(Cl)cc2N1`, the Potency entry in assay [20], in [4], in [5], in [6], in assay [7] and in [8] was “inactive” throughout. The Potency result in assay [9], in [13], in assay [14], in assay [18], in assay [16] and in [19] was “inactive” each time. The Potency result was “inactive and 23.7 µM (active)” in assay [2]; 21.3 µM (active) in assay [17]. In addition, the outcome in assay [10] and in assay [12] was inactive.

On to `CCCCc1oc2ccc(NS(C)(=O)=O)cc2c1C(=O)c1ccc(OCCCN(CCCC)CCCC)cc1`, for which the Potency result in assay [1], in assay [6], in assay [7], in assay [8], in [9] and in assay [13] was “inactive” each time. Besides, the Potency entry in [14], in [15], in assay [18] and in assay [16] was “inactive” throughout. The Potency in assay [2] was 29.8 µM (active); in [3] it was 26.6 µM (active); in assay [4], 29.8 µM (active); in [5], 9.44 µM (active). For the same compound, the compound was called inactive in assay [10] and in [12].

Turning to `COc1cccc2c1C(=O)c1c(O)c3c(c(O)c1C2=O)C[C@@](O)(C(=O)CO)C[C@@H]3O[C@H]1C[C@H](N)[C@H](O[C@@H]2CCCCO2)[C@H](C)O1`, the Potency in assay [20] was 1.88 µM (active); in [2], 8.41 µM (active); in assay [5] it was 0.699 µM (active); in assay [17], 3.01 µM (active). Besides, the Potency result in assay [4], in assay [8], in assay [11], in [15], in [18] and in assay [16] was “inactive” in each case. The compound was classed as inactive in assay [10] and in assay [12].

As to `CCCCC(CC)COP(=O)(O)OCC(CC)CCCC` (stereo unspecified), the Potency result in assay [1], in assay [3], in assay [4], in [6], in assay [7] and in assay [8] was “inactive” throughout. Besides, the Potency result in [11], in [13], in assay [14], in assay [18] and in assay [16] was “inactive” each time. Moreover, the Potency in assay [2] is 61.3 µM (active) and 27.3 µM (active); in assay [5] it was 68.7 µM (active); in assay [19], 49.1 µM (active). Besides, the compound was called inactive in assay [10] and in assay [12].
